Test results: PubChem BioAssay (NCI)
About 79,000 compounds went through this panel and 15% of them were active in at least one assay; those are over-represented in the sample as a whole. The source made the active and inactive calls. No stated cut-off is given here; in the data, active means growth inhibition above about 70%; inactive means the rest. Where a SMILES comes first, the peptide text is derived from it.

Assay: NCI Yeast Anticancer Drug Screen. Data for the mlh1 rad18 strain (AID 175)
Details: S. cerevisiae mlh1 rad18 strain growth inhibition; at 50.0 µM; hits give high values
Summary of the method: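 Vehicle-treated cultures served as the reference for growth inhibition in a yeast strain carrying DNA damage repair alterations exposed to each compound.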

Compound	growth inhibition
CCOC(=O)NC(C)=O	-20.8% (inactive)
Cc1n[nH]c(=S)n1NC=O	-15.8% (inactive)
CCCC(C)C(=O)O (stereo not given)	19.9% (inactive)
CCCCCCCCCCCCCCCCCCNC1=C(C)C(=O)C(NCCCCCCCCCCCCCCCCCC)=C(OCC)C1=O	-9.5% (inactive)
COc1cc(O)c(C(=O)CC(C)=O)c(OC)c1	-11.7% (inactive)
Cc1ccc(C(=O)c2c[nH]c(=O)[nH]c2=O)cc1	-21.9% (inactive)
CC(=O)c1cc2c(Br)cccc2oc1=O	-36.2% (inactive)
CC1N=C(c2ccccc2)SC1C (stereo not given)	-38.3% (inactive)
C/C(=N\N=C(\Cc1ccccc1)c1ccccc1)c1ccccc1	2.8% (inactive)
CC(C)CC(NC(=O)C(CCC(=O)O)NC(=O)CNC(=O)CNC(=O)C(CO)NC(=O)C(CC(C)C)NC(=O)C(NC(=O)C(CO)NC(=O)C(C)NC(=O)C(CCCNC(=N)N)NC(=O)C(C)NC(=O)CN)C(C)C)C(=O)NC(CC(=O)O)C(=O)NC(CCCNC(=N)N)C(=O)NC(Cc1c[nH]c2ccccc12)C(=O)NC(Cc1ccc(O)cc1)C(N)=O (stereo not given) (H-GARASVLSGGELDRWY-NH2; configuration not given here)	11.7% (inactive)
COc1ccc(C(C)=O)cc1CCCOC(C)=O	-2.6% (inactive)
COCc1ccc(C(C)(C)CC(C)(C)C)cc1	-1.3% (inactive)
CSc1nc(NN)c([N+](=O)[O-])c(SC)n1	15.6% (inactive)
O=c1oc2c(ccc3ccccc32)c(O)c1-c1cccc2ccccc12	99.3% (active)
CCOC1=C/C(=N\NC(N)=O)CCC1	0.1% (inactive)
CCSc1cccc(C(=O)O)c1	-7.8% (inactive)
NC(=O)N/N=C1\CCCC(OC(=O)c2ccccc2)CC1 (stereo not given)	-20.8% (inactive)
CS(=O)(=O)OC1COCOC1C1OCOCC1OS(C)(=O)=O (stereo not given)	-0.55% (inactive)
CCCCCCCCCCCCCCCC/C(C(=O)OC)=C(/O)C(=O)OCC	-5.75% (inactive)
CC(=O)OC1CCC2(C)C(CCC3(C)C2CCC2C4C5OC(=O)C4(CCC5(C)C)CCC23C)C1(C)C (stereo not given)	4.6% (inactive)

Compound	growth inhibition
CCOC(CN(C)C)OCC	5.7% (inactive)
NS(=O)(=O)c1ccc(N2C(=O)C3C(C2=O)C2(Cl)C(Cl)=C(Cl)C3(Cl)C2(Cl)Cl)cc1 (stereo not given)	20.6% (inactive)
Nc1nc(N)c(N=Nc2ccc(S(=O)(=O)O)cc2)c(N)n1	10.5% (inactive)
CC(=O)N(C)C	-6.5% (inactive)
N#CCCOCC(OCCC#N)C(OCCC#N)C(OCCC#N)C(COCCC#N)OCCC#N (stereo not given)	-13.2% (inactive)
O=S(=O)(O)C(O)c1ccccc1 (stereo not given)	-6.2% (inactive)
O=C(Nc1ccc2c(c1)Cc1cccc(F)c1-2)C(F)(F)F	7.3% (inactive)
COc1ccc(Br)cc1C1SCC(=O)N1c1nncs1 (stereo not given)	23.8% (inactive)
CCOC(=O)c1ccc(-c2ccccc2)cc1	-15.3% (inactive)
OC(Cc1cccnc1)(c1ccccc1)c1ccccc1	-0.4% (inactive)
CC(CCC(=O)O)[C@H]1CCC2[C@@H]3CC[C@@H]4CC(O)CC[C@]4(C)C3CC[C@@]21C (stereo not given in full)	-26.7% (inactive)
O=C(NO)c1ccccc1O	17.8% (inactive)
CC(C)NC(=O)N(C(=O)C(F)(F)F)C(C)C	7.5% (inactive)
CCN(CC)CCN(CCN(CC)CC)c1c(OC)cccc1OC	15.8% (inactive)
Cc1cc(C)c(C)c(C(=O)OC(C)C)c1C	-8.55% (inactive)
CCOC(=N)Cc1ccccc1	-27.9% (inactive)
Cc1cc(C)c(N(C)C(=O)CCC(=O)O)c(Br)c1	-6.45% (inactive)
COc1ccc(NC(=S)NN)cc1	6.2% (inactive)
NNC(=O)C1CCC(=O)N1S(=O)(=O)c1ccccc1 (stereo not given)	-25.6% (inactive)
COc1cc(C2c3cc4c(cc3OC(NNC(N)=S)C2C)OCO4)cc(OC)c1OC (stereo not given)	-9.9% (inactive)
